{
  "source": "PubChem BioAssay (NCATS)",
  "note": "Results filed as inconclusive are left out. Active and inactive are the calls of the source. Calls come from the whole dose curve; as a rule, active = well fitted inhibition curve with a large enough effect; inconclusive = small, poorly fitted or top-dose-only effect; inactive = no such curve, though single readings can be large or run the other way. Potency is the fitted concentration of half-maximal effect.",
  "data": [
    {"target": "Rap guanine nucleotide exchange factor 3 (Homo sapiens) (UniProt O95398)", "sequence (O95398 whole entry, looked up)": "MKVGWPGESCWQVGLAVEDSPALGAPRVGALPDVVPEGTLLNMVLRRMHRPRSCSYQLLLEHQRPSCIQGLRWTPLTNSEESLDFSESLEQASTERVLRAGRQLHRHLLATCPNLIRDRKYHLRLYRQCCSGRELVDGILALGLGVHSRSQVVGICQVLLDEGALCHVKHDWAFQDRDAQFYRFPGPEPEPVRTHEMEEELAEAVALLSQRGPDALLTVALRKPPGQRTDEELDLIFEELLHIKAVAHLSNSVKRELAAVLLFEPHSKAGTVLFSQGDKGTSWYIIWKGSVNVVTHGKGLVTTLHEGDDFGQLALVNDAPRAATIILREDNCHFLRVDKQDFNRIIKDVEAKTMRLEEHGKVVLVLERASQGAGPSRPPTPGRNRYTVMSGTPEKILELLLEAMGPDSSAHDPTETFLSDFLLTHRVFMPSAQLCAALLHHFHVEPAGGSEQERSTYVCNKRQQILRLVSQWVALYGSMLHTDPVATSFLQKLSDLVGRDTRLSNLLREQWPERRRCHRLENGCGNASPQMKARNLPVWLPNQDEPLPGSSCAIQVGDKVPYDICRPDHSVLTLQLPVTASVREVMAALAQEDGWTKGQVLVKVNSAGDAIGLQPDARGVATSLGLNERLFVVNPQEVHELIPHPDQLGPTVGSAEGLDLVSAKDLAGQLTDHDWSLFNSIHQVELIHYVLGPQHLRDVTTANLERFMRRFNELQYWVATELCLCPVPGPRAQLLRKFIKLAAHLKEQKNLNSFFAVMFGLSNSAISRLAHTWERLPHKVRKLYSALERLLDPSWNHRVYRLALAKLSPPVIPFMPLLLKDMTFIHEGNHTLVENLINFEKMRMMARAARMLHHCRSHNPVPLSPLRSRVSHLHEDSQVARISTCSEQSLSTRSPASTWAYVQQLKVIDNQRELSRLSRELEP", "experiment": "Confirmatory qHTS for antagonist of cAMP-regulated guanine nucleotide exchange factor 3 (EPAC1) (AID 1645880); note: nearly all actives have a fitted effect of over 55% in size;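 for activity, negative = inhibition: plate controls were DMSO only for no effect and full effect of the ATA control for full effect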", "conditions": "EPAC1 Rap1B-BODIPY-GDP exchange, fluorescence; series mostly up to 115 µM; activity, negative = inhibition: at the top concentration", "how_it_was_run": "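Released BODIPY-GDP fluoresces less than Rap1-bound BODIPY-GDP; the signal is followed at 480/540 nm at 5-min intervals over 30 min, after 5 min at room temperature. Reactions contain 100 nM EPAC1, 250 nM RAP1B-BODIPY-GDP and 50 uM GDP; results are normalized to ATA and DMSO.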", "values": [
      {"smiles": "O=C1CSC2(C(=O)N(Cc3ccccc3F)c3ccccc32)N1c1ccc(F)cc1", "note": "(stereo not given)", "activity, negative = inhibition": "-32.9% (inactive)"},
      {"smiles": "CN(CCC#N)C(=O)COC(=O)c1c2c(nc3ccccc13)/C(=C/c1ccco1)CC2", "Potency": "3.55 µM (active)"},
      {"smiles": "COc1cc(C=NNc2ccc(S(=O)(=O)Nc3ccccc3C(=O)O)cc2[N+](=O)[O-])ccc1O", "Potency": "20 µM (active)"},
      {"smiles": "COc1cccc2sc(N3CCN(c4nc5ccccc5s4)CC3)nc12", "activity, negative = inhibition": "-14.2% (inactive)"},
      {"smiles": "O=C1C(Cl)=C(NC(=O)c2ccccc2)C(=O)C(Cl)=C1NC(=O)c1ccccc1", "activity, negative = inhibition": "-19.7% (inactive)"},
      {"smiles": "CCOCCCn1c(SCC(=O)Nc2cccc(OC)c2)nc2ccccc2c1=O", "activity, negative = inhibition": "-15.3% (inactive)"},
      {"smiles": "C#CCOCCOCCOCCNc1nc(N2CCN(C(=O)[C@H](Cc3cc4ccccc4[nH]3)n3cc([C@@H](N)Cc4ccc(O)cc4)nn3)CC2)nc(N2CCN(C(=O)[C@H](Cc3cc4ccccc4[nH]3)n3cc([C@@H](N)CC(C)C)nn3)CC2)n1", "Potency": "44.7 µM (active)"},
      {"smiles": "CN(C)S(=O)(=O)c1cccc(-c2nn(-c3ccccc3)cc2/C=C2\\SC(=S)NC2=O)c1", "Potency": "21.3 µM (active)"},
      {"smiles": "Cc1cc(NS(=O)(=O)c2ccc(NC(=O)Cc3ccc(Cl)c(Cl)c3)cc2)no1", "activity, negative = inhibition": "-16.2% (inactive)"},
      {"smiles": "CCCCCCOC(=O)C(C#N)c1nc2ccccc2nc1N1CCOCC1", "note": "(stereo not given)", "Potency": "75.7 µM (active)"},
      {"smiles": "CC(=O)N1N=C(N)SC1c1ccc(Cl)c(Cl)c1", "note": "(stereo not given)", "activity, negative = inhibition": "-6.67% (inactive)"},
      {"smiles": "O=C(OCC(=O)N1CCCC1=O)c1cc(Cl)ccc1O", "activity, negative = inhibition": "-9.07% (inactive)"},
      {"smiles": "CCOC(=O)c1sc(N2C(=O)C(O)=C(C(=O)c3ccco3)C2c2cccc([N+](=O)[O-])c2)nc1C", "note": "(stereo not given)", "Potency": "5.36 µM (active)"},
      {"smiles": "O=C1NN(c2cccc(Br)c2)C(=O)/C1=C/c1ccc(-c2cc([N+](=O)[O-])ccc2O)o1", "Potency": "16.9 µM (active)"},
      {"smiles": "CCc1ccc(Nc2n[n+](-c3ccccc3)c(-c3cc(OC)c(OC)cc3Br)s2)cc1", "activity, negative = inhibition": "-22.1% (inactive)"},
      {"smiles": "CC(C)(C)c1ccc(CC(=O)N2CCC2(C)C(=O)NS(=O)(=O)c2ccccc2)cc1", "note": "(stereo not given)", "activity, negative = inhibition": "-18.2% (inactive)"},
      {"smiles": "CC(C)N1CCc2c(sc(NC(=O)c3ccc(S(=O)(=O)N4CCCCC4C)cc3)c2C(N)=O)C1", "note": "(stereo not given)", "Potency": "89.1 µM (active)"},
      {"smiles": "O=C1CC(c2ccccc2)=C(c2ccccc2)C1", "activity, negative = inhibition": "-13.3% (inactive)"},
      {"smiles": "COc1ccc(C(C#N)N2N=C(C)CC2c2ccccc2)cc1", "note": "(stereo not given)", "activity, negative = inhibition": "-19.8% (inactive)"},
      {"smiles": "CCOC(=O)c1cc2c(=O)n3ccccc3nc2n(Cc2ccco2)c1=NC(=O)c1ccc(Br)cc1", "Potency": "75.7 µM (active)"},
      {"smiles": "CCOC(=O)C1=C(CSc2nc3ccccc3s2)NC(=O)NC1c1ccc(OC)cc1", "note": "(stereo not given)", "activity, negative = inhibition": "-26.1% (inactive)"},
      {"smiles": "Cn1c(=O)c2c(nc(N3CCOCC3)n2CCSc2ncccn2)n(C)c1=O", "activity, negative = inhibition": "-12.9% (inactive)"},
      {"smiles": "CCOc1ccc(S(=O)(=O)N2CCCCC2)c2ccccc12", "activity, negative = inhibition": "-24.8% (inactive)"},
      {"smiles": "O=C(c1ccco1)N(CCC(c1ccccc1)c1ccco1)Cc1ccco1", "note": "(stereo not given)", "Potency": "75.7 µM (active)"},
      {"smiles": "CC(C)OC(=O)/C(=C/c1ccc2c(c1)c1ccccc1n2C)NC(=O)c1ccccc1", "activity, negative = inhibition": "-24.6% (inactive)"},
      {"smiles": "C=CCn1c(NC(=O)c2ccccc2Cl)c(C#N)c2nc3ccccc3nc21", "Potency": "35.5 µM (active)"},
      {"smiles": "Cc1cccc(N=C2NC(=O)/C(=C/C=C/c3ccco3)S2)c1C", "Potency": "9.53 µM (active)"},
      {"smiles": "CC(=O)c1ccc(NC(=O)CSc2nc(Nc3ccccc3)nc(N3CCOCC3)n2)cc1", "activity, negative = inhibition": "-18.8% (inactive)"},
      {"smiles": "CN(C(=O)c1cc(-c2ccccc2)on1)C1CCCCC1", "activity, negative = inhibition": "-16.3% (inactive)"},
      {"smiles": "CCOC(=O)N1CCN(C(=O)CSc2nnc(Cc3ccccc3)o2)CC1", "activity, negative = inhibition": "-9.52% (inactive)"},
      {"smiles": "CCOC(=O)c1ccc(NC(=O)Cn2nc(C)c3nn(-c4ccc(Cl)cc4)c(C)c3c2=O)cc1", "activity, negative = inhibition": "-29.6% (inactive)"},
      {"smiles": "CN1N=C(C(C)(C)C)CC1=O", "activity, negative = inhibition": "-20.9% (inactive)"},
      {"smiles": "Cc1ccc(S(=O)(=O)NC(=O)Cn2nnc(-c3ccccc3)c2COc2ccc3ccccc3c2)cc1", "Potency": "19 µM (active)"},
      {"smiles": "CCOc1ccccc1NC(=O)COC(=O)c1ccc(S(=O)(=O)N2CCCC2)cc1", "activity, negative = inhibition": "-22.1% (inactive)"},
      {"smiles": "Cc1ccc(C(=O)c2cn(Cc3ccccc3)c3nc(C)ccc3c2=O)cc1", "activity, negative = inhibition": "-62.5% (inactive)"},
      {"smiles": "Cc1ccc(O)c(N=Cc2cc(Cc3ccccc3)cc([N+](=O)[O-])c2O)c1", "Potency": "33.8 µM (active)"},
      {"smiles": "O=C(c1ccc([N+](=O)[O-])o1)N1CCN(c2nc3c(Cl)cccc3s2)CC1", "activity, negative = inhibition": "-31.1% (inactive)"},
      {"smiles": "CC/C(=N/NC(=O)c1ccc2c(c1)OCO2)c1ccccc1O", "Potency": "15.1 µM (active)"},
      {"smiles": "Cn1nc(-c2ccccn2)nc2c(=O)n(C)c(=O)nc1-2", "Potency": "1.69 µM (active)"},
      {"smiles": "COc1ccc(C(=O)c2ccc(OC)c(OC)c2OC)cc1", "activity, negative = inhibition": "-17.9% (inactive)"}
    ]}
  ]
}
